These results are taken from ChEMBL document CHEMBL3433997, “St. Jude Leishmania screening dataset” (2016).

What all share (assay type): functional
Assay [1] concerns the target Solute carrier family 2, facilitated glucose transporter member 1 (Homo sapiens) (UniProt P11166). The assay is described as follows: ST_JUDE_LEISH: Cytotoxicity at 2uM final concentration against transgenic Leishmania Mexicana promastigotes LmGLUT1 that are glucose transport deficient and complemented with the human glucose transporter GLUT1. Activity is measured by DNA content using SYBR green in vitro.

Assay [2] addresses Hexose transporter 1 (Plasmodium falciparum) (UniProt O97467). Briefly: ST_JUDE_LEISH: Cytotoxicity at 2uM final concentration against transgenic Leishmania Mexicana promastigotes LmPfHT that are glucose transport deficient and complemented with the Plasmodium falciparum hexose transporter. Activity is measured by DNA content using SYBR green in vitro.
Assay [3] concerns the target Glucose transporter (Leishmania mexicana) (UniProt O61059). Briefly: ST_JUDE_LEISH: Cytotoxicity at 2uM final concentration against transgenic Leishmania Mexicana promastigotes LmGT2 that are glucose transport deficient and complemented with the L. Mexicana glucose transporter 2. Activity is measured by DNA content using SYBR green in vitro.

Chain of Solute carrier family 2, facilitated glucose transporter member 1 (Homo sapiens) (P11166 whole entry): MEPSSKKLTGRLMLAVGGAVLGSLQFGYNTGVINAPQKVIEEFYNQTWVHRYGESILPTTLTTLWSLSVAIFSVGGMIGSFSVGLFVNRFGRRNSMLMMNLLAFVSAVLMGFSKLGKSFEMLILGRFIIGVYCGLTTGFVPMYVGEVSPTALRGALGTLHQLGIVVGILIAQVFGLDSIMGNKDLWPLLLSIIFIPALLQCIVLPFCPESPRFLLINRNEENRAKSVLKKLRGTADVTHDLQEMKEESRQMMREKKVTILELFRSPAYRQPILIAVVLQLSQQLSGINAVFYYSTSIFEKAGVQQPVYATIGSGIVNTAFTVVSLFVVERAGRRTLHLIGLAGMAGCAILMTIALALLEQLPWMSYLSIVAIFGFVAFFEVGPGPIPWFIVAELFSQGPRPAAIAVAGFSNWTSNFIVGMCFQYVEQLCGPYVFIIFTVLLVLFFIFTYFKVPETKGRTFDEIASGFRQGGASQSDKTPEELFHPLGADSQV

Consider `O=C(NC1CCN(Cc2ccc3c(c2)OCCO3)CC1)c1ccc(-c2cccc(Cl)c2)s1`, for which the values for the inhibition in assay [1], in assay [2] and in assay [3] were 5.55%, 5.55% and 6.98%, respectively.

For the compound `CN(C)CCCOc1cccc(NC(=O)Nc2ccc(Cl)c(Cl)c2)c1`, the inhibition (usually the drop in the measured response relative to a control, in per cent) is -1.47% in assay [1], -0.6% in assay [2] and -1.24% in assay [3].

In the case of `N#Cc1ccc(N2CCN(Cc3ccc(-c4ccc(-c5nc6ccccc6[nH]5)s4)cc3)CC2)nc1`, the inhibition in assay [1] worked out at 6.79%; in assay [2], 6.18%; in assay [3], 2.59%.

In the case of `CCCOC(=O)c1ccc(OCCCON2C(=N)N=C(N)NC2(C)C)cc1`, the inhibition in assay [1] is 2.28%; in assay [2] it was -0.38%; in assay [3] it was 5.01%.

Turning to `Nc1ncc(-c2cn[nH]c2)cc1-c1nc2ccc(Cl)cc2[nH]1`, the inhibition in assay [1] worked out at 2.56%; in assay [2], 3.75%; in assay [3], 3.89%.

With `Nc1nccc2ccc(-c3ccncc3)cc12`, the inhibition worked out at 5.87% in assay [1], 7.14% in assay [2] and 6.25% in assay [3].

Consider `COc1ccccc1CCC(C)(C)NC(=O)CC(CCc1ccccc1)Nc1ccc(C#N)c2ccccc12` (centres undefined), for which the inhibition was -0.97% in assay [1], -0.79% in assay [2] and -3.34% in assay [3].

Consider `Cc1ccc(O)cc1Nc1ccnc2cc(-c3ccc(CN4CCCCC4)o3)ccc12`, for which the inhibition in assay [1] was found to be 14.4%; in assay [2], 12.2%; in assay [3], 13.8%.

With `COc1cc(Cn2ccc3c4c(N)nc(N)nc4ccc32)cc(OC)c1OC`, the inhibition was 86.3% in assay [1], 83.5% in assay [2] and 73.1% in assay [3].

`CCCCNCc1cc(Cl)c2ccccc2c1O`: the inhibition amounted to 7.17% in assay [1], 7.57% in assay [2] and 6.58% in assay [3].

On to `O=c1cc(NCCNCc2cccc(-c3ccccc3)c2)[nH]c2ccccc12`, for which the figures for the inhibition in assay [1], in assay [2] and in assay [3] were 4.41%, -0.15% and 1.64%, respectively.

Take `Cc1cccc(OCC(=O)Nc2cccc(NC(=O)COc3cccc(C)c3)n2)c1`: the inhibition in assay [1] stood at 0.99%; in assay [2] it was 1.55%; in assay [3], 1.64%.

Turning to `N#Cc1ccc(-c2ccc(C(=O)NCCCCN3CCC(c4ccc5c(c4OCC(N)=O)CCCC5)CC3)nc2)cc1`, the inhibition in assay [1] was 3.35%; in assay [2] it was 0.86%; in assay [3] it was 2.97%.

For the compound `Cc1ccc(C(=O)Nc2ccc(OC3CCN(CCC(C)C)C3)c(Cl)c2)cc1` (centres undefined), the inhibition in assay [1] stood at 3.79%; in assay [2], 4.8%; in assay [3] it was 3.43%.

As for `C[C@H](NC(=O)[C@H](Cc1ccccc1)NC(=O)OC(C)(C)C)C(=O)N[C@@H](CC1CCCCC1)C(O)CN` (some centres undefined), the values for the inhibition in assay [1], in assay [2] and in assay [3] were -1.66%, 0.84% and -1.53%, respectively.

As to `O=C(Nc1ccc(-c2cccc(-c3nc4cc(C(F)(F)F)ccc4[nH]3)c2)cc1)c1csnn1`, the inhibition in assay [1] came out at 16.1%; in assay [2], 23.4%; in assay [3], 14.2%.

Turning to `Cc1[nH]c(C)c(-c2ccc(OCc3ccc(OC(F)(F)F)cc3)nc2)c(=O)c1Cl`, the inhibition amounted to 13.3% in assay [1], 15.2% in assay [2] and 11.2% in assay [3].

Consider `CN1CCN(c2cc(NC(=O)Nc3cccc(Cl)c3Cl)ccc2Cl)CC1`, for which the inhibition in assay [1] is -2.56%; in assay [2], -2.86%; in assay [3] it was -2.68%.

Take `CCOC(=O)C(C)(C)Oc1ccc(C(=C2CC(C)(C)CC(C)(C)C2)c2ccc(O)cc2)cc1`: the values for the inhibition in assay [1], in assay [2] and in assay [3] were 4.11%, 2.31% and 3.56%, respectively.

Consider `O=[N+]([O-])c1cccc(C=NNc2nc(=Nc3ccccc3)[nH]c(=Nc3ccccc3)[nH]2)c1`, for which the values for the inhibition in assay [1], in assay [2] and in assay [3] were 4.34%, 7.8% and -0.18%, respectively.

`O=C(Nc1cccc(-c2nn3ccccc3c2-c2ccnc(Nc3cccc(F)c3)n2)c1)c1c(F)ccc(F)c1F`: the results for the inhibition in assay [1], in assay [2] and in assay [3] were 6.01%, 9.13% and 5.56%, respectively.

Consider `CCOC(=O)c1ccc(NC(=O)Nc2ccc(-c3cccc(-c4nc5cc(F)ccc5[nH]4)c3)cc2)cc1`, for which the inhibition came to 2.36% in assay [1], 2.86% in assay [2] and 1.54% in assay [3].

Regarding `Cn1nccc1C(=O)NCCNCc1cccc(-c2ccc(-c3nc4ccccc4[nH]3)cc2)c1`, the results for the inhibition in assay [1], in assay [2] and in assay [3] were 0.23%, 0.79% and -1.98%, respectively.

In the case of `Cc1[nH]cc(Br)c(=O)c1-c1ccc(Oc2ccc(OC(F)(F)F)cc2)cc1`, the figures for the inhibition in assay [1], in assay [2] and in assay [3] were 3.93%, 4.74% and 4.41%, respectively.

For the compound `CCn1c(=O)c(C(=O)Nc2cc(Cl)c(OC)cc2OC)nc2ccccc21`, the figures for the inhibition in assay [1], in assay [2] and in assay [3] were 11.7%, 9.32% and 10.5%, respectively.

As for `CCCCOc1c(CCC)cc(Cc2cnc(N)nc2N)cc1CCC`, the inhibition in assay [1] was 7.57%; in assay [2], 3.82%; in assay [3], -0.35%.

On to `Clc1cc2c(Nc3ccc(Oc4ccccc4)cc3)ccnc2cc1-c1ccc(CNCCN2CCOCC2)o1`, for which the inhibition in assay [1] was -1.44%; in assay [2] it was -0.57%; in assay [3] it was -0.03%.

For `Cc1ccc(-n2c(C)cc(C(=O)CN3C(=O)NC(Cc4ccccc4)C3=O)c2C)cc1` (centres undefined), the values for the inhibition in assay [1], in assay [2] and in assay [3] were 0.81%, -1.87% and 0.55%, respectively.

For the compound `COc1ccc2ncc(F)c(CCN3CCC(NCc4cc(C)c5c(c4)OCCO5)CC3)c2n1`, the results for the inhibition in assay [1], in assay [2] and in assay [3] were 11.1%, 15.4% and 5.07%, respectively.

As for `CC(=O)Oc1c(C2CCN(CCCCNC(=O)c3ccc(NC(=O)c4ccc(Cl)cc4)cc3)CC2)ccc2ccccc12`, the values for the inhibition in assay [1], in assay [2] and in assay [3] were 3.43%, 3.63% and 4.42%, respectively.

For `Cc1cc(NC(=O)NCCN2CCC(NC(=O)c3ccc(Cl)cc3)CC2)c2ccccc2n1`, the values for the inhibition in assay [1], in assay [2] and in assay [3] were 1.7%, 1.76% and 2.94%, respectively.

As for `Cc1cc(Cl)c(Cl)cc1NC(=O)Nc1cccc(C(F)(F)F)c1`, the inhibition was 1.27% in assay [1], -0.59% in assay [2] and -0.28% in assay [3].

For the compound `O=C1NC(C(=O)Nc2ccccc2)C(c2ccccc2)S1` (centres undefined), the inhibition in assay [1] is -0.88%; in assay [2], -1.96%; in assay [3], -0.52%.
